# Test results from PubChem BioAssay (EPA / NIEHS).
# Where “and” joins values, the source holds several entries; their conditions need not be identical. Identical values can stand only once. Where a structure was tested more than once in an assay, its records may differ in their call. Calls of active or inactive are those of the source. How the source made its calls: active means hit-call score of the fitted dose curve at least 0.9, where 1 is the maximum; inactive means score below 0.9.
# Test: CCTE_Shafer_MEA_acute_cross_correlation_HWHM: CCTE's Neural Acute Assay for Cross Correlation at Half Width at Half Maximum, Shafer Lab (AID 2284026)
# Experimental: CCTE_Shafer_MEA_acute assay is conducted using Axion Biosystems 48 well microelectrode array (MEA) plates and Maestro recording system. Each well of the MEA plate contains a grid of 16 microelectrodes embedded in the culture surface. Electrically active cells, such as neurons, can be cultured over the electrodes, and electrical activity in these cells can be recorded extracellularly. The spontaneous firing of neurons is captured from each electrode on a microsecond timescale providing both temporally and spatially precise data. […] The CCTE_Shafer_MEA_acute assay uses primary cultures of rat cortical neurons. As these cultures mature over time, neural networks develop functional activity and form cohesive networks in which electrical activity can be highly coordinated. Baseline 40-minute recordings are made on days post-plating 13 or 15, followed by a secondary 40-minute recording after chemical exposure.CCTE_Shafer_MEA_acute_cross_correlation_HWHM is a component of the CCTE_Shafer_MEA_acute assay. It measures the distance along the x-axis (phase lag) from the left half maximum height to the center of the cross-correlogram of action potential firing during a recording in a microelectrode array (MEA) using Axion Biosystems Maestro 768 channel amplifier with the AxIS adaptive spike detector. Smaller values indicate a narrower correlogram (greater synchrony). The recordings before and after chemical treatment are used to calculate a percent change in the half width at half maximum of the cross-correlogram in each well.Data from the assay component CCTE_Shafer_MEA_acute_cross_correlation_HWHM was analyzed into 1 assay endpoint. This assay endpoint, CCTE_Shafer_MEA_acute_cross_correlation_HWHM, was analyzed in the negative analysis fitting direction relative to DMSO as the negative control and baseline of activity. Using a type of functional reporter, gain or loss-of-signal activity can be used to understand electrical activity.
# Spontaneous activity in the cortical cultures was recorded using an Axion Biosystems Maestro 768 channel amplifier and Axion Integrated Studios (AxIS) v1.8 (or later) software. The amplifier recorded from all channels simultaneously (gain = 1200 x; sampling rate = 12.5 kHz/channel): raw signals were filtered with a Butterworth band-pass filter (300-5000 Hz), which filters out slower local field potentials leaving only fast potentials, i.e., "spikes", arising from extracellular currents associated with action potentials (Pine 2006; Wheeler and Nam 2011). On-line spike detection of filtered signals was conducted with the AxIS adaptive spike detector, using a threshold of 8x the root mean squared (rms) noise on each channel. Any electrodes with rms noise levels greater than 5 uV were grounded (e.g., no data were recorded). Once grounded, an electrode was grounded for the duration of the experiment. All recordings were conducted at 37 C. Wells were deemed usable if on the day of the exposure >/= 10 electrodes were active (defined as >/= 5 spikes/min). On DIV 13 or 15, a minimum of three wells from one cortical culture preparation were treated with each compound (0.03-40 uM). Prior to recording baseline activity, each mwMEA plate was placed in the Maestro at 37 C and allowed to sit for 20 min while firing rates stabilized. Baseline activity (40 min) was recorded before the addition of each compound. An additional 40 min of spontaneous activity was recorded in the presence of each compound. Changes in network parameters relative to baseline were assessed following compound treatment.
SMILES,AC50,outcome
CC(C)N(C(=O)COc1nnc(C(F)(F)F)s1)c1ccc(F)cc1,20 µM (active) and 10.9 µM (active),
CC1(C)C(C=C(Cl)Cl)C1C(=O)OC(C#N)c1ccc(F)c(Oc2ccccc2)c1 (stereo not given),15 µM (active),inactive
ClC1C(Cl)C(Cl)C(Cl)C(Cl)C1Cl (stereo not given),,inactive
Clc1ccccc1-c1nnc(-c2ccccc2Cl)nn1,,inactive
CCCN(CCC)c1c([N+](=O)[O-])cc(C(F)(F)F)cc1[N+](=O)[O-],,inactive
O=S1OCC2C(CO1)C1(Cl)C(Cl)=C(Cl)C2(Cl)C1(Cl)Cl (stereo not given),19.8 µM (active),inactive
O=S(=O)(O)C(F)(F)C(F)(F)C(F)(F)C(F)(F)C(F)(F)C(F)(F)C(F)(F)C(F)(F)F,,inactive
CCCN(CCOc1c(Cl)cc(Cl)cc1Cl)C(=O)n1ccnc1,,inactive
COP(=S)(OC)Oc1ccc(SC)c(C)c1,31.2 µM (active),
Oc1cc(Cl)ccc1Oc1ccc(Cl)cc1Cl,20 µM (active),
N#Cc1c(Cl)c(Cl)c(Cl)c(C#N)c1Cl,,inactive
O=[N+]([O-])/N=C1\NCCN1Cc1ccc(Cl)nc1,,inactive
C[C@H]1[C@H](c2ccc(Cl)cc2)SC(=O)N1C(=O)NC1CCCCC1,23.5 µM (active),
CC[C@H](C)[C@H]1O[C@]2(C=C[C@@H]1C)C[C@@H]1C[C@@H](C/C=C(\C)[C@@H](O[C@H]3C[C@H](OC)[C@@H](O[C@H]4C[C@H](OC)[C@@H](O)[C@H](C)O4)[C@H](C)O3)[C@@H](C)/C=C/C=C3\CO[C@@H]4[C@H](O)C(C)=C[C@@H](C(=O)O1)[C@]34O)O2 (tested in a mixture with another compound),0.0109 µM (active),
O=C(O)CCCOc1ccc(Cl)cc1Cl,,inactive
N#CN,,inactive
CNC(=O)CSP(=S)(OC)OC,,inactive
CC(C)OC(=O)Nc1cccc(Cl)c1,20 µM (active),
CCC(C)(C)C(=O)OC1=C(c2ccc(Cl)cc2Cl)C(=O)OC12CCCCC2,0.106 µM (active),inactive
O=C1c2ccccc2C(=O)N1SC(Cl)(Cl)Cl,,inactive
CCC(C)Nc1c([N+](=O)[O-])cc(C(C)(C)C)cc1[N+](=O)[O-] (stereo not given),,inactive
CNC(=O)/C=C(\C)OP(=O)(OC)OC,,inactive
